Measured values published in PubChem BioAssay (EPA / NIEHS).
Where “and” joins values, the source holds several entries; their conditions need not be identical. Identical values can stand only once. A structure can be active in one record and inactive in another. Calls of active or inactive are those of the source. How the source made its calls: active means hit-call score of the fitted dose curve at least 0.9, where 1 is the maximum; inactive means score below 0.9.

Experiment: ATG_GLI_CIS: Attagene CIS-FACTORIAL HepG2 Assay for human Zinc Finger Protein GLI1 (AID 2282945)
Details: HepG2, Attagene cis-factorial reporter mRNA, GLI element; actives raise or lower the signal
Procedure: ATG_CIS is a cell-based, multiplexed-readout assay that uses HepG2, a human liver cell line, with measurements taken at 24 hours after chemical dosing in a 24-well plate.ATG_GLI_CIS is one of 52 assay component(s) measured or calculated from the ATG_CIS assay. It is designed to make measurements of mRNA induction, a form of inducible reporter, as detected with fluorescence intensity signals by Reverse transcription polymerase chain reaction (RT-PCR) and Capillary electrophoresis technology.Data from the assay component ATG_GLI_CIS was analyzed into 1 assay endpoint. This assay endpoint, ATG_GLI_CIS, was analyzed with bidirectional fitting relative to DMSO as the negative control and baseline of activity. Using a type of inducible reporter, measures of mRNA for gain or loss-of-signal activity can be used to understand the reporter gene at the transcription factor-level as they relate to the gene GLI1. Furthermore, this assay endpoint can be referred to as a primary readout, because this assay has produced multiple assay endpoints where this one serves a reporter gene function. To generalize the intended target to other relatable targets, this assay endpoint is annotated to the dna binding intended target family, where the subfamily is zinc finger.
Human liver HepG2 cells are transiently transfected with multiple reporter transcription units (MRTUs) in 6-well plates using FuGene 6 reagent (Roche; 3 ml FuGene/1 mg DNA). The MRTU constructs are regulated by a cis-regulating element (promoter). […] A major difference between the CIS and TRANS system is that in CIS activities of endogenous TFs are measured, whereas the TRANS assay evaluates changes in activities of exogenous, chimeric NR-Gal4 proteins. […] At the end of 24 hour incubation, total RNA was isolated using TriZol reagent (Invitrogen). The isolated RNA is then reverse-transcribed using oligo(dT) primer and Mo-MLV reverse transcriptase (Invitrogen) with DNAse I (Ambion) treatment for 30 min. The one-tenth of the produced cDNA was amplified by PCR using Taq DNA polymerase (Invitrogen) and two reporter sequence-specific primers. The PCR products were fluorescently labeled by primer extension with 6-arboxyfluorescein (6-FAM) 5'-labeled reporter sequence-specific primer (2 min at 95 C, 20 s at 68 C and 10 min at 72 C) and these products were digested with 5U of HpaI (New England Biolabs) for 2h at 37 C. The fragments were purified using Qiaquick PCR columns (Qiagen), analyzed on an ABI 3130xL genetic analyzer (Applied Biosystems) with peak positions identified by using a set of X-rhodamine (ROX)-labeled MapMarker1000 molecular weight standards (BioVentures). The raw capillary electrophoresis data was processed using Attagraph software (Attagene).

Row | SMILES | AC50 | outcome
1 | ClC(Cl)=C(c1ccc(Cl)cc1)c1ccc(Cl)cc1 | 131 µM (active) and 63.1 µM (active) and 121 µM (active) | inactive
2 | O=C(NC(=O)c1c(F)cccc1F)Nc1cc(Cl)c(OC(F)(F)C(F)F)c(Cl)c1 |  | inactive
3 | C[C@]12CCC(=O)C=C1CC[C@@H]1[C@@H]2CC[C@@]2(C)[C@H]1CC[C@]2(C)O |  | inactive
4 | Cc1ccc(O)c(C)c1 |  | inactive
5 | ClC1=C(Cl)[C@]2(Cl)[C@@H]3[C@@H]4C[C@@H]([C@H]5O[C@@H]45)[C@@H]3[C@@]1(Cl)C2(Cl)Cl |  | inactive
6 | C=CC(=O)NCNC(=O)C=C |  | inactive
7 | Cc1cc2c3c(c1)C(c1ccccc1)=N[C@@H](NC(=O)c1ccncc1)C(=O)N3CC2 |  | inactive
8 | C=CC(N)=O |  | inactive
9 | COc1ccc(O)c(C(C)(C)C)c1 |  | inactive
10 | Oc1ccc(C(c2ccc(O)cc2)(C(F)(F)F)C(F)(F)F)cc1 |  | inactive
11 | Cc1cc(-c2ccc(N)c(C)c2)ccc1N |  | inactive
12 | O=S(=O)(O)C(F)(F)C(F)(F)C(F)(F)C(F)(F)F |  | inactive
13 | CCOC(=O)C(O)(c1ccc(Cl)cc1)c1ccc(Cl)cc1 |  | inactive
14 | CC(C)(c1ccccc1)c1ccc(O)cc1 | 55.4 µM (active) | inactive
15 | O=NN(c1ccccc1)c1ccccc1 |  | inactive
16 | Cc1cccc([N+](=O)[O-])c1 |  | inactive
17 | Oc1c(Cl)c(Cl)c(Cl)c(Cl)c1Cl | 82 µM (active) | inactive
18 | O=C(NC(=O)c1cc(F)c(F)cc1Cl)Nc1cc(F)ccc1N1CCC(C(=O)O)CC1 |  | inactive

Row | SMILES | AC50 | outcome
19 | Sc1ccccc1 |  | inactive
20 | CN(C)CCO |  | inactive
21 | CCCCCCCCCc1ccc(O)cc1 | 184 µM (active) | inactive
22 | O=C(O)C(F)(F)C(F)(F)C(F)(F)C(F)(F)C(F)(F)C(F)(F)C(F)(F)C(F)(F)C(F)(F)F |  | inactive
23 | Oc1ccc(Cl)cc1Cl |  | inactive
24 | CC(C)C(=O)OCC(C)(C)C(OC(=O)C(C)C)C(C)C (stereo not given) |  | inactive
25 | c1cc2ccc3cccc4ccc(c1)c2c34 |  | inactive
26 | CCC(C)(CC)c1cc(NC(=O)c2c(OC)cccc2OC)on1 |  | inactive
27 | Nc1ccc(-c2ccc(N)cc2)cc1 |  | inactive
28 | N#Cc1ccc(N(CC(N)=O)CC(F)(F)F)cc1C(F)(F)F |  | inactive
29 | c1ccc(-c2ccccc2)cc1 |  | inactive
30 | CCC(=O)O[C@H]1CC[C@H]2[C@@H]3CCC4=CC(=O)CC[C@]4(C)[C@H]3CC[C@]12C |  | inactive
31 | CO/C=C(/C(=O)OC)c1ccccc1COc1cccc(C(F)(F)F)n1 |  | inactive
32 | CCOCCOC(C)=O |  | inactive
33 | ClC1=C(Cl)[C@]2(Cl)[C@@H]3[C@@H](Cl)[C@H]4O[C@H]4[C@@H]3C1(Cl)C2(Cl)Cl |  | inactive
34 | CCCN(CCC)N=O |  | inactive
35 | O=S(=O)(O)C(F)(F)C(F)(F)C(F)(F)C(F)(F)C(F)(F)C(F)(F)F |  | inactive
36 | O=C(N[C@H]1CN2CCC1CC2)c1cc2ccoc2cn1 |  | inactive
